# Compounds with a hit are over-represented: about 27% of the library has one in this group of screens.
# CYP2C19 act = activators of human cytochrome P450 2C19; activation factor at 5 µM; AID 1025; recombinant CYP2C19, luciferin-H EGE luminescence; stronger effect = higher value; 0 = fully inhibited enzyme, 1 = untreated enzyme; P33261; 96,000 tested, under 10 active;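 active = activation factor of at least 2 at 5 µM in the primary screen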;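 note: 0 = wells with 2.5 mM tranylcypromine and 1 = vehicle-only wells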
# CYP2C9 activ = CYP2C9 (human) activation. P11712. recombinant CYP2C9, luciferin-H conversion, luminescence; stronger effect = higher value; factor 1 = untreated enzyme, 0 = blocked. activation factor at 5 µM. hit rate 1.4% among 96,000;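 active = activation factor of 2 or more for CYP2C9 at a 5 µM dose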;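 note: 0 = sulfaphenazole-blocked wells and 1 = vehicle-only wells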
# CYP2C19 inh = blocks human cytochrome P450 2C19; P33261; CYP2C19 Supersomes, luciferin-H EGE luminescence, 30 min; inhibition, % at 5 µM; hit rate 21% among 96,000;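 active = CYP2C19 inhibition above a set limit at 5 µM in the primary screen, cut at about 50% in these data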;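 note: plate controls were negative control wells for no effect and 2.5 mM tranylcypromine positive control for full effect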
# Cav32 inh = human Cav3.2 channel inhibition, primary screen. O95180. Cav3.2-expressing cells, Fluo-4 calcium fluorescence FDSS; stronger effect = lower value. B-score at 10 µM. hit rate 4% among 100,000;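 active = single-dose well whose peak fluorescence ratio is a statistical outlier from its plate by either plate-standardised score or position-corrected B-score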
# CYP2C9 inhib = inhibitors of human CYP2C9; P11712; AID 777; CYP2C9 Supersomes, luciferin-H conversion, luminescence; hit rate 20% among 96,000; inhibition, % at 5 µM;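 active = blocking of liver enzyme CYP2C9 beyond about 50% at 5 µM, limit read from the data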
# An asterisk follows results filed as active; nt = not tested or not shown.
SMILES,CYP2C19 act,CYP2C9 activ,CYP2C19 inh,Cav32 inh,CYP2C9 inhib
Cn1c(NC(=O)CCC2CCCCC2)cc(=O)n(C)c1=O,0.3,0.3,74.2*,nt,66.6*
N=c1c(-c2nc3ccccc3[nH]2)cc(C(=O)c2cccs2)nn1-c1ccc(Cl)cc1,nt,nt,nt,0.475,nt
O=C(CSc1nnc(-c2cccs2)o1)N1CCc2ccccc21,0.8,1.1,23.9,-1.29,-14.2
O=C(CSc1nnc(-c2ccncc2)n1Cc1ccccc1)NCCc1ccccc1,0.3,0.4,71.2*,2.42,62.6*
COc1cc(NC(=O)c2ccco2)c(OC)cc1NC(=O)CCC(=O)Nc1cc(C)cc(C)c1,0.6,0.3,35.6,0.485,66.1*
CCc1nc(N)c(C#N)c(-c2cccnc2)c1C,1,1.1,3.3,-0.459,-11.4
Cc1ccc(N(CC(=O)N2CCc3ccccc32)C2=NC(=O)CS2)cc1,0.4,0.3,56.0*,-4.3*,67.4*
O=C(O)c1ccc(-c2noc(-c3ccc(F)cc3)n2)cc1,nt,nt,nt,0.457,nt
OC(CNCc1ccco1)COc1ccccc1 (stereo not given),0.6,1.1,38.0,0.00525,-13.5
Cc1ccc(N2C(=O)CSCC2=O)cc1,1.1,1.2,-9.2,-2.55,-24.0
Cc1ccc(C(c2nnnn2Cc2cccs2)N2CCN(C(=O)c3ccco3)CC2)cc1 (stereo not given),0.3,0.5,71.1*,-0.0665,48.3
Cc1cccc(NC(=O)C2CCN(c3nccc(C)n3)CC2)c1,0.3,1.4,70.0*,-0.00625,-44.4
COc1ccc(CCNC(=O)CCn2c(=O)oc3ccccc32)cc1,0.8,0.8,17.5,0.534,23.8
Nn1c(SCC(=O)Nc2ccc(F)cc2)nnc1C1CCCCC1,1,1,-2.4,0.967,4.6
Cc1ccc(C(=O)OCc2nnc(-c3ccccc3)o2)o1,0.2,0.6,79.9*,0.241,41.9
CN(Cc1ccccc1)C(=O)C1CCN(Cc2ccc(F)cc2)CC1,0.9,1.1,7.1,0.422,-6.8
NC(=O)c1ccccc1NS(=O)(=O)c1ccc2c(c1)OCCO2,0.2,1.3,75.9*,0.565,-25.4
COc1ccc(OCCNc2cc(N3CCOCC3)ccc2[N+](=O)[O-])cc1,0.6,0.4,44.7,nt,62.9*
CCCn1nc(C(=O)Nc2cccc(C(=O)OC)c2)c2ccccc2c1=O,0.4,0.2,63.3*,nt,78.8*
Nc1nc(SCC(=O)NCCCO)nc2sc3c(c12)CCC3,0.9,1,7.8,-0.795,2.8
O=C(Nc1ccc2c(c1)OCO2)C1Cc2ccccc2CN1S(=O)(=O)c1cccs1 (stereo not given),0.4,0.3,56.1*,-1.74,71.8*
COc1ccc(NC(=O)C2CCN(C(=O)c3cccs3)CC2)cc1OC,1,1.3,-4.8,-0.0132,-29.8
C(=C\c1ccccc1)/CSc1nnc(-c2ccccc2)n1Cc1ccco1,0.5,0.5,46.6,-5.81*,48.7
CCNC(=O)CN(c1ccc(CC)cc1)S(C)(=O)=O,0.5,1.1,49.4,0.385,-9.2
CN(C(=O)c1ccccc1)c1nc2ccccc2s1,0.7,0.7,33.0,-0.372,26.1
SMILES,CYP2C19 act,CYP2C9 activ,CYP2C19 inh,Cav32 inh,CYP2C9 inhib
CCCCOc1ncnc2c1[nH]c1ccc(F)cc12,0.7,0.7,25.6,-1.38,28.6
CN(Cc1nc2ccccc2n1C)S(=O)(=O)c1ccc(F)cc1,0.2,2.7*,83.7*,0.676,-167.3
CCc1ccc(OCC(=O)NCCOc2ccccc2)cc1,0.7,0.5,29.6,-4.43*,50.1*
CCCc1cc(C(=O)Nc2ccccc2SC)no1,0.8,4*,20.0,-2.39,-303.7
CC1(C)NC(=O)N(CC(O)COc2ccccc2-c2ccccc2)C1=O (stereo not given),0,0.1,99.2*,-0.0892,86.6*
O=C(Nc1ccc2c(c1)OCO2)OCc1ccccc1,0.1,0.6,91.5*,-0.675,38.5
Cc1cccc(-c2noc(CN(C(=O)c3ccc4c(c3)OCO4)C(C)C)n2)c1,0.9,0.6,6.1,-5.14*,37.0
CCC1(O)c2ccccc2-c2ncccc21 (stereo not given),1,1,4.7,-0.0892,-4.4
CCOc1ccc(N(CC(=O)NCc2cccs2)S(=O)(=O)c2c(C)noc2C)cc1,0.1,0.3,86.2*,-2.08,68.7*
CCCCN1C(N)=NC[C@H]1Cc1ccc(O)cc1,nt,nt,nt,1.13,nt
CCOc1c2c(nc3ccc(Cl)cc13)CCC2,1,0.9,2.0,-2.88,11.4
O=C(CCCSc1nnc(-c2cccs2)n1CC1CCCO1)c1ccccc1 (stereo not given),0.3,0.3,73.1*,0.414,69.2*
CCOc1ccc(CN2CCNC(=O)C2CC(=O)OC)cc1 (stereo not given),1.2,1.1,-15.3,0.755,-12.1
Cc1ccc(C(=O)Nc2cccc(Oc3ccccc3)c2)o1,0.7,0.7,30.3,nt,34.7
CCN(CC)S(=O)(=O)c1ccc(NC(=O)CCC2CCCCC2)cc1,0.2,0.1,78.2*,-4.42*,92.7*
CCCn1c(=O)c2ccccc2n2c(SCC(=O)c3cc(C)n(CCOC)c3C)nnc12,0.5,0.7,47.5,nt,25.8
CCOC(=O)CSC1=C(C#N)C(c2ccc(C)o2)CC(=O)N1 (stereo not given),nt,nt,nt,1.22,nt
Cc1coc(C)c1C(=O)CC1(O)C(=O)N(Cc2ccccc2)c2ccccc21 (stereo not given),0,0.6,98.5*,-4.61*,39.3
O=C(Cn1c(=O)oc2cc(S(=O)(=O)N3CCCCCC3)ccc21)NC1CCCCC1,1,0.9,1.8,0.638,12.0
O=C(NCc1ccccc1Cl)c1cnc2n(c1=O)CCS2,0.4,1,63.8*,-0.125,3.5
Cc1c(Cl)cccc1NC(=O)c1cccc(OC(F)F)c1,0.3,1,71.9*,-0.932,-0.3
Cc1noc(C)c1COC(=O)c1cccnc1SCC(=O)Nc1ccc2c(c1)OCO2,0.7,0.3,28.4,-3.61,74.0*
CCCC(=O)Nc1ccc(NC(=O)c2ccco2)c(OC)c1,0.7,0.3,33.9,1.73,71.2*
N#Cc1c(C(F)(F)F)cc(-c2ccc(Cl)cc2)[nH]c1=O,1,0.4,0.2,-8.68*,55.0*
N#Cc1c(N)n(CCCN2CCOCC2)c2nc3ccccc3nc12,0.1,0.7,88.7*,0.257,32.0
C1=CC2CC1CC2CN1CCN(Cc2ccccc2)CC1 (stereo not given),0.5,1.1,52.6*,0.797,-7.9

# Bioassay records: PubChem BioAssay, several laboratories
